The source made the active and inactive calls.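 Rule for the calls: active = blocks over 70% of labeled estradiol binding at 10 µM, or over a set limit at 100 nM; inactive = the rest.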
Target: Estrogen receptor beta (Homo sapiens) (UniProt Q92731)
Test: displacement of fluorescent estrogen from ERbeta – cell-based, Cos7 ERbeta-GFP, flow cytometry, primary screen (AID 1210);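 note: 0% = DMSO vehicle wells and 100% = complete loss of labeled estradiol signal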
Conditions: fluorescent estrogen binding, stronger effect = higher value
[1] = ligand binding inhibition, at 0.1 µM

Estrogen receptor beta (Homo sapiens), sequence (Q92731 whole entry, looked up): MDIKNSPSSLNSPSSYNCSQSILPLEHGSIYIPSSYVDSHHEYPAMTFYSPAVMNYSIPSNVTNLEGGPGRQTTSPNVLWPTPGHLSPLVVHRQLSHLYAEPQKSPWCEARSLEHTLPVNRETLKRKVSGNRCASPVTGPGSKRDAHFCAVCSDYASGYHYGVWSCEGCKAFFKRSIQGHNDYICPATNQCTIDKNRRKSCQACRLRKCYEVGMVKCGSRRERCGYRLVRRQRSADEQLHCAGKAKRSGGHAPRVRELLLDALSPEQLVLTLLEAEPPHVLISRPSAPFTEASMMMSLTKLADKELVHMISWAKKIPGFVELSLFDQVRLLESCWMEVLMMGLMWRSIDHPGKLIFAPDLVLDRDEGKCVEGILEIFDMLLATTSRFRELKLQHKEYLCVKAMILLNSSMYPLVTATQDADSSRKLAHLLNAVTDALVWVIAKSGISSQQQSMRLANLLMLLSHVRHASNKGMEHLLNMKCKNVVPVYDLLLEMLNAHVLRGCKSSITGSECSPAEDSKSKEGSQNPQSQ

Row | Structure (SMILES) | inhibition (at 10 µM) | inhibition [1] [%]
1 | O=C(COC(=O)c1ccccc1Oc1ccccc1)NCc1ccco1 | 16% (inactive) | 65
2 | C=CCn1c(COc2cccc(C)c2)nnc1SCC(=O)NC(=O)NCc1ccco1 | 31% (inactive) | 47
3 | CC(=O)c1ccc2c(c1)C1C=CCC1C(C(=O)O)N2 (centres undefined) | 19% (inactive) | 6
4 | CCC1(C)NC(=O)N(CC(=O)Nc2sc3c(c2C(N)=O)CCC3)C1=O (centres undefined) | 58% (inactive) | 39
5 | O=C1OC(c2ccc(O)cc2)(c2ccc(O)cc2)c2ccccc21 | 51% (inactive) | 11
6 | O=c1cc(-c2ccccc2Cl)oc2c(Br)ccc(O)c12 | 33% (inactive) | 19
7 | O=c1[nH]cnc2c1sc1nc3c(c(-c4ccc(Cl)cc4)c12)CCC3 | 51% (inactive) | 19
8 | Cc1cc(C)n2nc(SCc3cc(=O)oc4cc(O)ccc34)nc2n1 | 19% (inactive) | 19
9 | O=C(Nc1cccc(-c2cnc3ccccc3n2)c1)c1cccc(NC(=O)c2ccco2)c1 | 58% (inactive) | 43
10 | O=C1NCCCC2c3cc(O)c4ccccc4c3OC12N1CCCCC1 (centres undefined) | 56% (inactive) | 27
11 | CC(=O)Nc1ccc(OC(=O)CC2SC(=O)NC2=O)cc1 (centres undefined) | 59% (active) | 66
12 | Nc1ccc2oc(-c3ccc4nc[nH]c4c3)nc2c1 | 62% (inactive) | 2
13 | C/C(=N\Nc1ccc([N+](=O)[O-])cc1)c1cccc(N)c1 | 14% (inactive) | 24
14 | Cc1ccc(-n2c(=O)c(C#N)cc3c(=O)n4cccc(C)c4nc32)cc1 | 72% (active) | 29
15 | COc1ccc(N2Cc3cccc(C(=O)N4CCN(C(=O)c5ccco5)CC4)c3C2=O)cc1 | 29% (inactive) | 27
16 | Cc1ccc(N=Cc2c(O)n(-c3ccc4c(c3)OCO4)c(=O)c3ccccc23)cc1 | 15% (inactive) | 21
17 | COc1cc(C2Nc3c(F)cccc3C3C=CCC32)cc(Br)c1OC (centres undefined) | 0% (inactive) | 25
18 | O=C(Oc1ccc(-c2cnc3ccccc3n2)cc1)c1ccc(Br)o1 | 72% (active) | 29
19 | COc1cc(C(=O)Nc2nnc(-c3sccc3C)s2)cc(OC)c1OC | 52% (inactive) | 34
20 | Nc1ccc2oc(-c3ccccc3Cl)cc(=O)c2c1O | 25% (inactive) | 26
21 | CCOC(=O)c1c(NC(=O)CSc2nnc(-c3ccccc3)o2)sc(C(C)=O)c1C | 40% (inactive) | 32
22 | O=C(CNc1ccccc1)N/N=C/c1cn(-c2ccccc2)nc1-c1ccccc1 | 53% (inactive) | 48
23 | CC1(C)CC(=O)C2=C(C1)OC(c1ccc(O)cc1)C(C#N)=C2N (centres undefined) | 47% (inactive) | 49

Row | Structure (SMILES) | inhibition (at 10 µM) | inhibition [1] [%]
24 | CCCOc1ccc(-c2nn(-c3ccccc3)cc2/C=C2\SC(N)=NC2=O)cc1 | 36% (inactive) | 19
25 | COc1ccc2c(c1OC)C(=O)N1N=C(c3ccc(O)cc3)CC21 (centres undefined) | 21% (inactive) | 39
26 | O=C(O)C1Nc2c(O)cc(Cl)c([N+](=O)[O-])c2C2C=CCC12 (centres undefined) | 31% (inactive) | 18
27 | CCC1(CC)NC(=O)N(CC(=O)Nc2sc3c(c2C(N)=O)CCC3)C1=O | 16% (inactive) | 5
28 | Cc1oc2c(C)c(O)ccc2c(=O)c1-c1ccc2ccccc2n1 | 15% (inactive) | 54
29 | CCOC(=O)CSc1nn(C)c(=S)s1 | 47% (active) | 72
30 | COc1cccc(NC(=O)CSc2nc3ccccc3c3nc4ccccc4n23)c1 | 31% (inactive) | 18
31 | C=CCn1c(SCC(=O)NC(=O)NCc2ccco2)nc2sc(CC)cc2c1=O | 33% (inactive) | 10
32 | CCCc1cc(-n2ccnc2)n2c(nc3ccccc32)c1C#N | 32% (active) | 75
33 | Cc1ccc(N=Cc2ccc(O)cc2O)cc1F | 34% (inactive) | 15
34 | CCCCN(CCCC)S(=O)(=O)c1ccc(NC(=O)Cc2cccs2)cc1 | 50% (inactive) | 19
35 | C[C@]12CC[C@@H]3c4ccc(O[C@@H]5O[C@H](C(=O)O)[C@@H](O)[C@H](O)[C@H]5O)cc4CC[C@H]3[C@@H]1C[C@@H](O)[C@@H]2O | 52% (inactive) | 15
36 | Nc1ccc(-c2cc(-c3ccc(N)cc3)nc(-c3ccccc3)n2)cc1 | 43% (inactive) | 29
37 | Cc1ccc2occ(C3NC(C(=O)O)CS3)c(=O)c2c1 (centres undefined) | 62% (inactive) | 27
38 | CCc1nc2sc3ccccc3c(=O)c2c(=O)n1Cc1ccco1 | 46% (active) | 66
39 | Cc1oc2cc(O)ccc2c(=O)c1Oc1ccccc1 | 22% (inactive) | 37
40 | Nc1ccc2nc(-c3cccs3)[nH]c2c1 | 50% (inactive) | 34
41 | Cc1cc(-c2nnc3sc(-c4ccc(Cl)cc4Cl)nn23)n[nH]1 | 32% (inactive) | 38
42 | Cc1ccccc1Nc1nnc(SCC(=O)NCc2ccco2)s1 | 26% (inactive) | 18
43 | CCC(=O)Oc1ccc(/C(CC)=C(\CC)c2ccc(OC(=O)CC)cc2)cc1 | 68% (active) | 80
44 | COCc1cc(=O)n2c(-c3ccc(C)cc3)n[nH]c2n1 | 12% (inactive) | 39
45 | CN1C(=O)CSc2ccc(NC(=O)N3CCC(N4CCCCC4)CC3)cc21 | 30% (inactive) | 19
46 | O=C(O)c1cc(-c2ccc(O)cc2)nc2ccccc12 | 57% (inactive) | 8

Row | Structure (SMILES) | inhibition (at 10 µM) | inhibition [1] [%]
47 | COc1cc(NC(=O)c2cccs2)c(C(=O)OCC(=O)NC(=O)NCc2ccccc2)cc1OC | 8% (inactive) | 17
48 | COc1cc(C=C(c2nc3ccccc3s2)c2nc3ccccc3s2)ccc1O | 31% (inactive) | 57
49 | CCOc1ccc(Nc2oc(-c3ccccc3Cl)nc2C#N)cc1 | 25% (inactive) | 43
50 | CCOC(=O)c1c(C)oc2c1c(C=NC1CCS(=O)(=O)C1)c(O)c1ccccc12 (centres undefined) | 38% (inactive) | 11
51 | O=S(=O)(NCc1csc(-c2cccnc2)n1)c1ccc(Cl)s1 | 31% (inactive) | 19
52 | CCOc1ccc(C2C3=C(Nc4nc(N)[nH]c(=O)c42)c2ccccc2C3=O)cc1 (centres undefined) | 22% (inactive) | 39
53 | Cc1ccc(S(=O)(=O)Cc2ccc(C(=O)N3CCc4ccccc4C3)o2)cc1 | 43% (inactive) | 10
54 | O=C(Nc1ccc(O)cc1C(=O)O)c1ccc2c(c1)C(=O)N(Cc1ccco1)C2=O | 52% (active) | 72
55 | COc1ccc(C2C=C(c3ccc(Cl)cc3)Nc3nc(NC(C)=O)nn32)cc1 (centres undefined) | 16% (inactive) | 21
56 | C/C=C(/C(=C/C)c1ccc(O)cc1)c1ccc(O)cc1 | 55% (active) | 85
57 | Cc1cc(C)nc(NC(=O)CSc2nn(C)c(=S)s2)n1 | 6% (inactive) | 20
58 | O=S(=O)(NCc1csc(-c2cccnc2)n1)c1cccs1 | 34% (inactive) | 21
59 | CCOC(=O)c1ccc(NC(=O)CSc2nc(C)cc(=O)[nH]2)cc1 | 30% (inactive) | 2
60 | Cc1ccccc1CSCC(=O)NC(=O)NCc1ccco1 | 27% (inactive) | 35
61 | Cc1cc(O)ccc1C1(c2ccc(O)cc2C)OC(=O)c2ccccc21 | 36% (inactive) | 10
62 | Cc1nc2ccc(C(=O)O)cc2[nH]1 | 31% (inactive) | 47
63 | Oc1c(C=Nc2cccc3cccnc23)sc2ccccc12 | 31% (inactive) | 30
64 | COc1ccc(CNC(=O)COC(=O)c2cc(-c3ccco3)nc3ccccc23)cc1 | 18% (inactive) | 8
65 | O=Cc1ccc2oc3nc4n(c(=O)c3c(=O)c2c1)CCCS4 | 15% (inactive) | 2
66 | CCc1ccc(NC(=O)c2noc3c2CCC3)cc1 | 8% (inactive) | 22
67 | Nc1nc(N)c2sc3nc4c(cc3c2n1)CCC4 | 29% (inactive) | 7

From PubChem BioAssay AID1210 (NMMLSC, 2008)
